PubChem BioAssay (NCI)
About 83,000 compounds went through this panel and 20% of them were active in at least one assay; those are over-represented in the sample as a whole.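 Single-concentration screen, 48 h exposure, 96-well plates. Endpoint: percent growth. Below 10 = active.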 Unmarked numbers belong to inactive results. Activity calls are given as the source filed them.

Columns and labels:
Experiment in all cases: NCI-60 one-dose screen, 48 h (100 = growth as untreated, 0 = no growth, -100 = all killed)
Details in all cases: 10 µM
[1] = tested on: NCI-H23 lung
[2] = tested on: NCI-H226 lung
[3] = tested on: NCI-H322M lung
[4] = tested on: HOP-62 NSCLC
[5] = tested on: NCI-H460 lung
[6] = tested on: HOP-92 NSCLC
[7] = tested on: NCI-H522 lung
[8] = tested on: A549/ATCC NSCLC
[9] = tested on: 786-0 renal
[10] = tested on: COLO 205 colon

Row | SMILES | growth [1] | growth [2] | growth [3] | growth [4] | growth [5] | growth [6] | growth [7] | growth [8] | growth [9] | growth [10]
1 | COc1ccc(C(=O)/C=C/c2cc(F)cc(C(F)(F)F)c2)cc1S(N)(=O)=O | -74.8% (active) | -29.3% (active) | -3.66% (active) | -47.4% (active) | -25.3% (active) | -9.39% (active) | -79.6% (active) | 3.37% (active) | -81% (active) | -53.1% (active)
2 | CCN1CCN(c2ccc(NC(=O)Nc3ccc(-c4cc(C(=O)NC(C)C)c5ncccc5n4)cc3)cc2C(F)(F)F)CC1 | -86.3% (active) | -81.2% (active) | -66% (active) | -87.8% (active) | -40.5% (active) | -77.2% (active) | -86.3% (active) | -87.6% (active) | -93.6% (active) | -78.2% (active)
3 | COc1ccc2[nH]c(=O)c(CSc3ccc(Nc4nccc(-c5ccc(Cl)cc5)n4)cc3)cc2c1 | 83.9% | 38.8% | 95.7% | 104% | 112% | 93.2% | 86.7% | 98.1% | 109% | 108%
4 | CN1CCN(c2ccc(Nc3nc(NCCCNC(=O)c4ccc(Cl)cc4)c4sccc4n3)cc2)CC1 | 81.9% | 79.3% | 91.3% | 91.9% | 88.9% | 34.1% | 103% | 87.8% | -4.27% (active) | 92.5%
5 | CN1C(=O)N(C)C2SC(N/N=C/c3cccs3)=NC21 (stereo not given) | 38.4% | 68.2% | 69.3% | 37.7% | 13.2% | 55.6% | -14.6% (active) | 44.2% | 37.3% | 26.8%
6 | O=C(Nc1nc2ccc([N+](=O)[O-])cc2s1)Nc1cc(Cl)ccc1I | -53.2% (active) | -50.9% (active) | -9.64% (active) | -44% (active) | -2.31% (active) | -32.5% (active) | -52.8% (active) | -9.31% (active) | -49.4% (active) | -98.1% (active)
7 | O=C1Nc2cc(Cl)ccc2/C1=C/c1cccc(OCc2ccc(Br)cc2F)c1 | 28.5% | 37.4% | 54% | 11.1% | 0.927% (active) | 6.98% (active) | -2.73% (active) | 29.7% | 17.9% | 3.13% (active)
8 | Cc1ccc(C(C)C)cc1NC(=O)c1ccccc1O | 11.8% | 26.6% | 55% | 54.4% | 30.8% | -4.4% (active) | 20.6% | 47.8% | 58.8% | 100%
9 | COC1=C[C@]23CCC(=O)N2CCc2cc4c(cc2[C@@H]3[C@@H]1OC(=O)CCCC(C)C)OCO4 | 53.2% | 23.3% | 108% | 70.5% | 17.4% | 95.6% | -2.41% (active) | 49.9% | 80.5% | 68%
10 | O=C(CSc1nnc(-c2ccc3nc(-c4ccccc4)[nH]c3c2)o1)Nc1ccc(Cl)cc1 | 21.4% | 31.4% | 63.9% | 62.9% | 48.8% | 79.1% | 28.7% | 57.1% | 16.9% | 73.2%
11 | C=C1CCC2C3(C)COC(c4c(F)cccc4F)OC3CCC2(C)C1C/C=C1/C(=O)OCC1O (stereo not given) | -46.8% (active) | -11.2% (active) | 37.5% | -13.7% (active) | -22.3% (active) | 4.64% (active) | -67.7% (active) | 10.1% | -77.6% (active) | -35.8% (active)
12 | COc1ccc(/C(C)=N/N=C2C(=O)N(C)c3ccc(Br)cc32)cc1S(N)(=O)=O | 64.1% | 43.6% | 80.8% | 36.2% | 74.8% | 28.1% | 45.5% | 86.1% | 71.4% | 102%
13 | Cc1ccc(CNC(=O)Cc2ccc3c(c2)CN(C2CCC(=O)NC2=O)C3=O)cc1 (stereo not given) | 66.5% | 3.79% (active) | 16.1% | -10.2% (active) | 95% | -22.5% (active) | 9.7% (active) | 10.6% | 0.61% (active) | -12.5% (active)
